Values joined by “and” are separate entries in the source; they are usually repeats but may differ in a detail not shown here. Equal entries are not always repeated. Records with an inconclusive call do not appear. Some compounds were tested as several samples or in several runs, with calls that do not always agree. Active and inactive are the calls of the source. Unless noted, calls come from the whole dose curve; as a rule, active = well fitted curve in the direction sought with a large enough effect in the repeat runs; inconclusive = weak or mixed curves; inactive = no such curve, though single readings can be large; an effect the other way counts as inactive or inconclusive.
Tests used:
[1] = target: Retinoic acid receptor RXR-alpha (Homo sapiens) (UniProt P19793); assay: qHTS assay to identify small molecule agonists of the RXR signaling pathway (AID 1159527; calls by dose curve; note: nearly all actives have a fitted effect of over 35% in size; note: potency is the fitted concentration of half-maximal effect)
Chain of Retinoic acid receptor RXR-alpha (Homo sapiens) (P19793 whole entry, looked up): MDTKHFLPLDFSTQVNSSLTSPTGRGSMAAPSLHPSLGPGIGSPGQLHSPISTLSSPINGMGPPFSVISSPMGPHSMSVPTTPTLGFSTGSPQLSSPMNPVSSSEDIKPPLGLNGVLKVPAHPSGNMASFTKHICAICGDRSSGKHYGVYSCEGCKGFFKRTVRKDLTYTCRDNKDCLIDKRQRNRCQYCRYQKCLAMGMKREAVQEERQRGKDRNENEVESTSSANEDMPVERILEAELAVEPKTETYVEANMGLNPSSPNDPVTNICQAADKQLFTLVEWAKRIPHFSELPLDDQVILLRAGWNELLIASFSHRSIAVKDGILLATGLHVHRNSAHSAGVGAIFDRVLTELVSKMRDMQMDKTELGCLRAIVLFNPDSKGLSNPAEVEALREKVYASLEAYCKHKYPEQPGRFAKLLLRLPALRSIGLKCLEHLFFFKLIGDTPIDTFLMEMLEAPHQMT
In short: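 Agonist mode; 9-cis retinoic acid positive control. HEK 293T UAS-bla reporter cells, 2% charcoal-stripped FBS, 16 hr compound exposure at 37 C/5% CO2. LiveBLAzer B/G FRET substrate 2 hr RT; ex 405, em 460/530 nm.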

[2] = qHTS assay to identify small molecule agonists of the RXR signaling pathway - cell viability counter screen (AID 1159529); note: nearly all actives have a fitted effect of over 50% in size; note: potency is the fitted concentration of half-maximal effect
In short: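 Luminescence from CellTiter-Glo (30 min, RT) measured viability in the same wells as the beta-lactamase reporter readout. Cells: GeneBLAzer RXR-alpha HEK 293T, 2% charcoal-stripped FBS. Compound exposure 16 hr, 37 C.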

[3] = qHTS assay to identify small molecule antagonists of the retinoid acid receptor (RAR) signaling pathway - cell viability counter screen (AID 1159551); note: nearly all actives have a fitted effect of over 35% in size; note: potency is the fitted concentration of half-maximal effect
In short: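 In this counter screen, the RARE-luciferase line C3RL4 was exposed for 6 h at 37 C and 5% CO2 to compounds with retinol at 1 uM final. Cellular ATP, read by luminescence, served as the viability measure.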

[4] = qHTS assay to identify small molecule antagonists of the retinoic acid receptor (RAR) signaling pathway (AID 1159552; note: nearly all actives have a fitted effect of over 50% in size)
In short: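 Luminescence from a RARE luciferase reporter in C3RL4 cells served as read-out. Cells received compounds together with 1 uM final retinol and incubated 6 hr at 37 C before detection reagent was added for 30 min at room temperature.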

[5] = qHTS assay to identify small molecule agonists of the retinoic acid receptor (RAR) signaling pathway (AID 1159553)
In short: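 In this cell-based screen, 1,000 C3RL4 cells per well were cultured overnight, dosed with test chemicals in DMSO for 6 hr, and assessed for RARE luciferase luminescence.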

[6] = target: Luciferin 4-monooxygenase (Photinus pyralis) (UniProt P08659); assay: qHTS assay to identify small molecule inhibitors of firefly luciferase (AID 1224835); note: nearly all actives have a fitted effect of over 25% in size; note: potency is the fitted concentration of half-maximal effect
Chain of Luciferin 4-monooxygenase (Photinus pyralis) (P08659 whole entry, looked up): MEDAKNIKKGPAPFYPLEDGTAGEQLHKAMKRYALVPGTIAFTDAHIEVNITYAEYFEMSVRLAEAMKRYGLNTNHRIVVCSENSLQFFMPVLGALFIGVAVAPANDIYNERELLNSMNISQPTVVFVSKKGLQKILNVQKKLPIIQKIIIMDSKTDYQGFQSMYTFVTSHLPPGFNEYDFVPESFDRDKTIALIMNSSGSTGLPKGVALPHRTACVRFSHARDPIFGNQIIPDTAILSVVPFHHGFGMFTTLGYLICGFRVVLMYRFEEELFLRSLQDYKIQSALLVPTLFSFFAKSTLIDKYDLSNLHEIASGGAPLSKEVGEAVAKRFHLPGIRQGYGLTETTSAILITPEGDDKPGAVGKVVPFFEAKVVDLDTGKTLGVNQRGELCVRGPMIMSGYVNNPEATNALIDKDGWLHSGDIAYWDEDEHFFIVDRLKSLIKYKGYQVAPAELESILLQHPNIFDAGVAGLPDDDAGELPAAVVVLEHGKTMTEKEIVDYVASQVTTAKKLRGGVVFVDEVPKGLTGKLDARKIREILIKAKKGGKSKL
In short: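 Inhibition of purified Photinus luciferase is measured by luminescence. Substrate levels (D-luciferin, ATP) sit at their KM values. Each compound is tested in a concentration series.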

[7] = qHTS assay to identify small molecule agonists of the constitutive androstane receptor (CAR) signaling pathway - cell viability counter screen (AID 1224836); note: nearly all actives have a fitted effect of over 45% in size; note: potency is the fitted concentration of half-maximal effect
In short: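 Viability read-out: CellTiter-Fluor fluorescence after 23 h compound exposure at 37 C/5% CO2 in double-stable HepG2-CYP2B6-hCAR cells, with PK11195 present at 0.75 uM final; compounds tested in 15-point titration.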

[8] = qHTS assay to identify small molecule antagonists of the constitutive androstane receptor (CAR) signaling pathway - cell viability counter screen (AID 1224837); note: nearly all actives have a fitted effect of over 45% in size; note: potency is the fitted concentration of half-maximal effect
In short: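 CITCO at 50 nM final was added alongside compounds (15 concentrations) to double-stable hCAR/CYP2B6-2.2kb HepG2 cells. Following 23 hr at 37 C, cell viability was quantified by CellTiter-Fluor fluorescence intensity.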

[9] = target: Nuclear receptor subfamily 1 group I member 3 (Homo sapiens) (UniProt Q14994); assay: qHTS assay to identify small molecule antagonists of the constitutive androstane receptor (CAR) signaling pathway (AID 1224838); note: nearly all actives have a fitted effect of over 40% in size; note: potency is the fitted concentration of half-maximal effect
Chain of Nuclear receptor subfamily 1 group I member 3 (Homo sapiens) (Q14994 whole entry, looked up): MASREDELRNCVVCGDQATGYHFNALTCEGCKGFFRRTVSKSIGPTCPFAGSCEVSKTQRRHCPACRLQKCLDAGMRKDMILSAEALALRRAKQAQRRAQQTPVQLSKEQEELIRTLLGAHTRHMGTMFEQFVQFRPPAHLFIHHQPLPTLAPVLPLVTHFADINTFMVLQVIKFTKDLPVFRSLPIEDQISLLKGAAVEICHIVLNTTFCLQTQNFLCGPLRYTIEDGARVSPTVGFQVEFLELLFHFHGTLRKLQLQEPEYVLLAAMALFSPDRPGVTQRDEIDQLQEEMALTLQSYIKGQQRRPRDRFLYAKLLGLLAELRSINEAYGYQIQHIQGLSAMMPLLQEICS
In short: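 Inhibition of CITCO-driven (50 nM final) CYP2B6 reporter expression is measured in HepG2 cells stably carrying hCAR. Fifteen compound concentrations are applied for 24 h at 37 C, followed by luciferase luminescence.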

[10] = target: Nuclear receptor subfamily 1 group I member 3 (Homo sapiens) (UniProt Q14994); assay: qHTS assay to identify small molecule agonists of the constitutive androstane receptor (CAR) signaling pathway (AID 1224839); note: series mostly up to about 92 µM; nearly all actives have a fitted effect of over 15% in size
In short: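 Luminescence read-out (ONE-Glo, 30 min, room temperature) from double-stable HepG2-CYP2B6-hCAR cells exposed 24 h to 15-point compound series in presence of 0.75 uM PK11195 final.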

[11] = qHTS assay to identify small molecule antagonists of the estrogen related receptor signaling pathway with the pleiotropic PPARgamma coactivator (PGC) from Tox21 10K library - cell viability counter screen (AID 1224840; active = well fitted cell-killing curve with a large enough effect in the repeat runs, not every such curve was filed as active; note: nearly all actives have a fitted effect of over 40% in size; note: potency is the fitted concentration of half-maximal effect)
In short: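 Readout: fluorescence intensity from CellTiter-Fluor after 30 min at 37 C/5% CO2. Preceded by 17.5 h treatment of PGC/ERR cells with DMSO-dissolved compounds, added 6 h post-seeding.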

[12] = qHTS assay to identify small molecule antagonists of the estrogen related receptor signaling pathway with the pleiotropic PPARgamma coactivator (PGC) from Tox21 10K library (AID 1224841; call rule not given here; note: actives are mostly falling curves and most rising ones were filed inactive; nearly all actives have a fitted effect of over 50% in size; note: potency is the fitted concentration of half-maximal effect)
In short: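 One-Glo luminescence, measured after half an hour at room temperature, quantified reporter output of PGC/ERR cells. These had been plated at 2,000 per well, incubated 6 h, dosed with compounds in DMSO, then kept 18 h at 37 C.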

[13] = qHTS assay to identify small molecule agonists of the estrogen related receptor signaling pathway with the pleiotropic PPARgamma coactivator (PGC) from Tox21 10K library (AID 1224842); note: nearly all actives have a fitted effect of over 15% in size
In short: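 Luminescence from One-Glo (30 min, room temperature) measured after PGC/ERR cells had 18 h at 37 C with pinned compound (23 nL in DMSO). Cells had been seeded at 2,000 per well and pre-incubated 6 h.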

[14] = qHTS assay to identify small molecule antagonists of the estrogen related receptor (ERR) signaling pathway from Tox21 library - cell viability counter screen (AID 1224834); note: nearly all actives have a fitted effect of over 30% in size; note: potency is the fitted concentration of half-maximal effect
In short: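 Counter screen run in ERR cells (2,000 cells/well): cells pre-incubated 6 h, then treated with compounds for 17.5 h at 37 C. Fluorescence was read 30 min after CellTiter-Fluor addition.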

[15] = qHTS assay to identify small molecule antagonists of the estrogen related receptor (ERR) signaling pathway - cell viability counter screen (AID 1224818); note: series mostly up to about 46 µM
In short: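 Viability of ERR cells, CellTiter-Fluor fluorescence; 17.5 h compound exposure at 37 C, DMSO vehicle; 30 min reagent incubation at 37 C/5% CO2.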

[16] = qHTS assay to identify small molecule antagonists of the estrogen related receptor (ERR) signaling pathway (AID 1224819;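 note: luminescence from an ERR-driven luciferase reporter measured with One-Glo reagent; series mostly up to about 46 µM; nearly all actives have a fitted effect of over 50% in size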)
In short: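 Seed ERR cells 2,000/well; rest 6 h at 37 C/5% CO2; pin compounds in DMSO; incubate 18 h at 37 C; add One-Glo; wait 30 min at room temperature; measure luminescence.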

[17] = qHTS assay to identify small molecule agonists of the estrogen related receptor (ERR) signaling pathway (AID 1224820)
In short: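 Luminescence readout (One-Glo, 30 min RT) from NTP-supplied ERR cell line exposed to compounds for 18 h at 37 C. Cells seeded 2,000 per well and pre-incubated 6 h before pin-tool compound transfer.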

[18] = tested on: estrogen-related receptor alpha (ERRalpha) with PGC-1alpha coactivator, human; assay: qHTS assay to identify small molecule antagonists of the estrogen related receptor signaling pathway with the pleiotropic PPARgamma coactivator (PGC) (AID 1224821; calls by dose curve)
In short: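 PGC/ERR reporter cells; 6 h pre-incubation 37 C/5% CO2; pin-tool compound in DMSO, 18 h 37 C; One-Glo added, 30 min RT; luminescence read. qHTS antagonist mode.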

[19] = qHTS assay to identify small molecule antagonists of the estrogen related receptor signaling pathway with the pleiotropic PPARgamma coactivator (PGC) cell viability counter screen (AID 1224822; note: series mostly up to about 46 µM)
In short: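 17.5 h compound treatment of PGC/ERR cells at 37 C; readout CellTiter-Fluor fluorescence; run alongside the PGC/ERR antagonist screen to flag cytotoxic compounds.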

[20] = qHTS assay to identify small molecule agonists of the estrogen related receptor signaling pathway with the pleiotropic PPARgamma coactivator (PGC) (AID 1224823)
In short: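 Luminescence readout (One-Glo, 30 min RT) from PGC/ERR cell line treated 18 h at 37 C with pin-tool-delivered DMSO compound solutions; cells plated 6 h before dosing. Quantitative HTS format.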

Measured: Potency

Nc1c(N=Nc2ccc(-c3ccc(N=Nc4cc(S(=O)(=O)O)c5ccccc5c4N)cc3)cc2)cc(S(=O)(=O)O)c2ccccc12
active: [3] 17.2 µM | [6] 39.9 µM | [7] 27.3 µM | [8] 24.3 µM | [9] 27.3 µM | [11] 21.7 µM | [12] 21.7 µM
inactive: [1] | [2] | [4] | [5] | [10] | [13]

CCCCC1(COC(=O)CCC(=O)O)C(=O)N(c2ccccc2)N(c2ccccc2)C1=O
not listed: [9] | [10] | [15] | [16] | [17] | [18] | [19] | [20]
inactive: all other assays above

Cc1c(C(=O)O)c(O)cc2c1C(=O)c1c(O)c([C@@H]3O[C@H](CO)[C@@H](O)[C@H](O)[C@H]3O)c(O)c(O)c1C2=O
inactive: [1] | [2] | [4] | [5] | [11]
active: [3] 33.5 µM and 48.6 µM | [14] 33.5 µM and 27.3 µM | [6] 34.7 µM and 35.6 µM and 17.4 µM

O=c1[nH]cnc2c1ncn2[C@H]1CC[C@@H](CO)O1
not listed: [14] | [15] | [16] | [17] | [18] | [19] | [20]
inactive: all other assays above

CC(=O)C(=O)O
inactive: [1] | [2] | [3] | [4] | [5] | [6] | [7] | [8] | [9] | [10] | [11]

CC1(C)O[C@@H]2C[C@H]3[C@@H]4CCC5=CC(=O)C=C[C@]5(C)[C@@]4(F)[C@@H](O)C[C@]3(C)[C@]2(C(=O)CO)O1
inactive: [1] | [2] | [3] | [4] | [5] | [6] | [7] | [8] | [11] | [12] | [13]

Cn1c(=O)c2c(ncn2C)n(C)c1=O
not listed: [6] | [7] | [8] | [12] | [14]
inactive: all other assays above

CN(C)C(=O)Nc1ccc(Cl)c(Cl)c1
inactive and 19.5 µM (active): [1]
not listed: [10] | [14] | [15] | [16] | [17] | [18] | [19] | [20]
inactive: all other assays above

COc1ccc(CN(CCN(C)C)c2ccccn2)cc1
40.2 µM (active) and inactive: [2]
inactive: [1] | [3] | [4] | [5] | [15] | [19] | [6] | [7] | [8] | [11]

Cc1cc(C)nc(NS(=O)(=O)c2ccc(N)cc2)n1
14 µM (active) and inactive: [1]
inactive: [2] | [3] | [4] | [5] | [6] | [7] | [8] | [9] | [10] | [11]

CN(N=O)C(=O)N[C@@H]1[C@@H](O)[C@H](O)[C@@H](CO)O[C@@H]1O
inactive: [1] | [2] | [3] | [4] | [5] | [6] | [7] | [8] | [9] | [10] | [11]

C=C(C)C(=O)OCC(C)O (stereo unspecified)
inactive: [1] | [2] | [3] | [4] | [5] | [6] | [7] | [8] | [9] | [10] | [11]

CCN(CC)C(=O)c1cccc(C)c1
not listed: [9] | [10] | [15] | [16] | [17] | [18] | [19] | [20]
inactive: all other assays above

CCCCCCc1ccc(O)cc1O
active: [2] 49.1 µM and 54.9 µM
not listed: [14] | [15] | [16] | [17] | [18] | [19] | [20]
inactive: all other assays above

CCCC[P+](CCCC)(CCCC)CCCC
inactive: [1] | [2] | [3] | [5] | [7] | [8] | [9] | [10] | [11]

Cc1ccc(S(=O)(=O)O)cc1
inactive: [1] | [2] | [3] | [14] | [7] | [8] | [11]

Nc1ccc(O)c([N+](=O)[O-])c1
inactive: [2] | [3] | [4] | [16] | [18] | [19] | [20] | [12]
active: [1] 7.76 µM | [6] 79.6 µM | [9] 12.2 µM
